Legend:
Format in all cases: functional
[1] = system: Plasmodium falciparum; assay: GSK_TCMDC: Inhibition of Plasmodium falciparum 3D7 in whole red blood cells, using parasite LDH activity as an index of growth. Test compounds present at 2uM
[2] = system: Plasmodium falciparum; assay: GSK_TCMDC: Inhibition of Plasmodium falciparum Dd2 in whole red blood cells, using parasite LDH activity as an index of growth. Test compounds present at 2uM
[3] = system: HepG2; assay: GSK_TCMDC: Percent inhibition of human HepG2 cell line. Test compounds present at 10uM.

Row | SMILES | Inhibition [1] [%] | Inhibition [2] [%] | Inhibition [3] [%]
1 | COc1ccc(NC(=O)[C@H](Cc2ccccc2)Nc2cc(C)nc(NCC3CCCCC3)n2)cc1.O=C(O)C(F)(F)F | 100 | 83 | 9
2 | Cc1cccc2nc(-c3ccc(-c4cccc(C(=O)NCCc5cn(C)cn5)c4)s3)[nH]c12 | 92 | 17 | 27
3 | Fc1cccc(COc2ccc(Nc3ncnc4sc(C#C[C@H]5CC[C@H](CN6CCOCC6)N5)cc34)cc2Cl)c1 | 92 | 23 | 16
4 | N#CC(NC(=O)C=Cc1ccccc1)c1ccccc1 (configuration not stated) | 95 | 3 | 3
5 | O=C(CSc1nccn1C1CCCCC1)Nc1cc(C(F)(F)F)ccc1Cl | 96 | 95 | 2
6 | COC(=O)c1cc(OC)c(OC)cc1NC(=O)NC12CC3CC(CC(C3)C1)C2 | 94 | 3 | 6
7 | O=C(O)C(F)(F)F.O=[N+]([O-])c1cccc(CNCC2CCN(Cc3ccc(O)cc3)CC2)c1 | 98 | 5 | 8
8 | O=C(Cc1ccccc1)NC(Nc1ccc([N+](=O)[O-])cc1)C(Cl)(Cl)Cl (configuration not stated) | 99 | 100 | 21
9 | Br.Oc1ccccc1CCNCC1CCc2ccccc2C1 (configuration not stated) | 98 | 98 | 37
10 | COc1ccccc1NC(=O)Nc1ccc(-c2ccc(-c3nc4cc(C(F)(F)F)ccc4[nH]3)cc2)cc1 | 100 | 61 | 52
11 | OCCCCCCNc1nc(NCc2ccccc2-c2ccc(C(F)(F)F)cc2)nc(N2CCNCC2)n1 | 89 | 16 | 13
12 | CN1CCN(CC(=O)Nc2ccc(-c3ccc(-c4nc5ccccc5[nH]4)cc3)cc2)CC1 | 98 | 80 | 18
13 | COc1cc(Cc2cnc(N)nc2N)cc(OCCCCC2SC(=O)NC2=O)c1Br (configuration not stated) | 94 | 0 | 15
14 | CN1CCN(CC(=O)Nc2cccc(-c3ccc(-c4nc5cc(C(F)(F)F)ccc5[nH]4)s3)c2)CC1 | 100 | 95 | 36
15 | CCNC(=O)c1ccc2c(c1)c(C)c(C)n2Cc1ccc(F)cc1 | 93 | 91 | 25
16 | FC(F)(F)c1ccc2[nH]c(-c3ccc(-c4cccc(CNCc5cnn(-c6ccccc6)n5)c4)s3)nc2c1.O=C(O)C(F)(F)F | 100 | 91 | 38
17 | Cc1cc(N)c2cc(NC(=O)/C=C/c3ccc([N+](=O)[O-])cc3)ccc2n1 | 100 | 80 | 76
18 | Cl.Clc1cc(Br)ccc1-c1ccc(CNCC2CCNCC2)o1 | 96 | 39 | 100
19 | COc1ccc(CN2CCC(CNCC(c3ccccc3)c3ccccc3)CC2)cc1.O=C(O)C(F)(F)F | 100 | 95 | 84
20 | CCN(CC)Cc1ccc2c(=O)cc(CCc3cccc(F)c3F)n(CC(=O)N(Cc3ccc(-c4ccc(C(F)(F)F)cc4)cc3)C(C)C)c2c1.O=C(O)C(O)C(O)C(=O)O | 100 | 63 | 82
21 | CN(C1CCC(NC(=O)/C=C/c2ccccc2)CC1)C1CC2(CCN(C(=O)OC(C)(C)C)CC2)c2ccccc21 (configuration not stated) | 95 | 95 | 16
22 | OC(CNCc1ccco1)Cn1c2ccc(Br)cc2c2cc(Br)ccc21 (configuration not stated) | 92 | 72 | 10
23 | CC1(C)[C@H]2CC[C@@H](CNc3nc(NCCc4c[nH]cn4)nc(Nc4ccc(Oc5ccccc5)cc4)n3)[C@@H]1C2 | 99 | 86 | 2
24 | C#CCCOc1ccc2ccccc2c1CNCCCCCCNCc1c(OCCC#C)ccc2ccccc12 | 100 | 65 | 100

Reference: ChEMBL document CHEMBL1157539, “Thousands of chemical starting points for antimalarial lead identification” (Nature, 2010)
